Screening results from PubChem BioAssay.
A selection: hits, their analogues and other compounds. The true share with any hit is near 2.1%.
HSV replic up: HSV replication enhancement; HSV replication augmentation in cells, fold increase; hit rate 0.005% among 220,000; AID 1956; maximum fold increase; in the data active = maximum fold increase above about 1.5; inconclusive = no clear call, values can overlap the other calls; tested in PC3 cells
m-calpain inh: blocks pig calpain II enzyme activity. purified calpain II, fluorogenic peptide substrate, 30 min. hit rate 0.37% among 220,000. inhibition, % at 16 µM;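 active = inhibition above about 50%, limit read from the data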
Arbovirus inh: arbovirus infection inhibition; inhibition, % at 10 µM; arbovirus infection cell-based antiviral screen; hit rate 0.37% among 200,000; in the data active = inhibition above about 30%
HMGR II inh: E. faecalis class II HMG-CoA reductase inhibition; inhibition, % at 10 µM; AID 1066; hit rate 0.41% among 190,000; purified E. faecalis HMGR, NADPH absorbance 340 nm kinetic;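 active = inhibition above a set limit, the median over all tested compounds plus 3 SD, cut at about 9.5% in these data; inconclusive = no clear call, values can overlap the other calls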;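 also: enzyme runs in reverse so mevalonate oxidation gives rising NADPH absorbance; 0% = complete reaction with DMSO and 100% = background rate lacking mevalonate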
ROMK mod: modulators of human ROMK potassium channel | P48048 | Tet-inducible ROMK, thallium flux fluorescence; actives lie on both sides | B-score at 10 µM | hit rate 2% among 130,000 | AID 1918;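 active = signal ratio slope over the read window, or its plate-corrected B-score, at least 3 SD from the plate mean, either direction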;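 also: B-score of the F/F0 ratio slope over 7 to 12 s after thallium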
Target sequence (P48048 whole entry, looked up): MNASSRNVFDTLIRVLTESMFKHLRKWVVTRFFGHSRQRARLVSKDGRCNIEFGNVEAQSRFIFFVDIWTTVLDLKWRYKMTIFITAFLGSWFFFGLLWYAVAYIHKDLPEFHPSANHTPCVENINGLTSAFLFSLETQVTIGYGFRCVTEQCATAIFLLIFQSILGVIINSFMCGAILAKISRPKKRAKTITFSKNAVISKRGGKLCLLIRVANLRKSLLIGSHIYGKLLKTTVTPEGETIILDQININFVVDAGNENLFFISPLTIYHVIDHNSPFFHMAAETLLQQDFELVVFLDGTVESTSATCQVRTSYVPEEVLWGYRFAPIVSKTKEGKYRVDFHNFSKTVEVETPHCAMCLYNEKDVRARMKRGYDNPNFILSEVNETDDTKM
* hit, by the source's call; i = inactive; ? = inconclusive; . = not tested or not shown.

SMILES | HSV replic up | m-calpain inh | Arbovirus inh | HMGR II inh | ROMK mod
CCCCn1c(N)c(N(CCOC)C(=O)COc2ccc(Cl)cc2)c(=O)[nH]c1=O | i | -14 | -4 | 0 | 0.3
Cc1cc(C)c(S(=O)(=O)Nc2ccc3c(c2)CCC3)c(C)c1 | i | 51* | -36 | -5 | -0.014
Cc1ccc2[nH]c(=O)c(CN(CC3COCCO3)C(=O)Nc3ccccc3F)cc2c1 (configuration not stated) | i | -45 | -3 | -4 | 0.38
Cc1ccc(C(OCCN(C)C)c2cccc(C(F)(F)F)c2)cc1 (configuration not stated) | i | -11 | -24 | 0 | -2.6
CCCn1c(=S)[nH]c2cc(C(=O)N3CCc4ccccc4C3)ccc2c1=O | i | 57* | -3 | -5 | -0.37
COc1ccccc1NC(=S)NCCSc1ccc(C)cc1 | i | 5 | 34* | -9 | .
CCOC(=O)c1c(-c2ccc(C)o2)csc1NC(=S)NC(=O)c1ccccc1Br | i | -12 | 47* | -6 | .
CCN(CC)c1ccc(C(=O)NC(=S)Nc2cc(S(=O)(=O)N3CCOCC3)ccc2-n2cncn2)cc1 | i | 58* | -10 | -6 | .
ClCC1NCC(c2ccccc2Cl)c2c1[nH]c1ccccc21 (configuration not stated) | i | -56 | 9 | -1 | -0.15
O=C(CSc1nc(-c2ccc(F)cc2)nc2c1Cc1ccccc1O2)Nc1cccc(C(=O)O)c1 | i | 59* | 28 | 0 | 0.56
COc1ccc(OC)c(CNc2ccc([N+](=O)[O-])cc2C)c1 | i | 51* | 4 | -4 | -1.8
CCOc1ccc(C2/C(=C(\O)c3cccc(OC)c3)C(=O)C(=O)N2c2ccccn2)cc1OC (configuration not stated) | i | -16 | . | . | .
CCc1ccc2[nH]c(=O)c(C(c3nnnn3CC3CCCO3)N3CCN4CCCC4C3)cc2c1 (configuration not stated) | i | -103 | 2 | -1 | -2.4*
COc1ccc(C(=O)NNC(=S)NC(=O)/C=C/c2cccs2)cc1 | i | -55 | -26 | -2 | 3.7*
COc1ccc(NC(=O)c2ccccc2N(Cc2ccccc2)S(C)(=O)=O)cc1OC | i | -5 | 8 | 10* | 0.51
COCCN(CCOC)S(=O)(=O)c1ccc(C(=O)Nc2c(C)n(C)n(-c3ccccc3)c2=O)cc1 | i | 13 | . | . | .
COc1ccc(C(=O)C2CCCN(Cc3cccc4c3OCO4)C2)cc1OC (configuration not stated) | i | -15 | 7 | -2 | -0.12
COc1ccccc1C1C=C(c2ccc(Cl)cc2)Nc2nc(N3C(=O)CCC3=O)nn21 (configuration not stated) | i | -286 | 15 | -2 | -6*
O=C(NCc1ccc2c(c1)OCO2)c1ccc(S(=O)(=O)N2CCOCC2)cc1 | i | 8 | 4 | -1 | 0.83
COc1ccc(/C=C/C(=O)NC(=S)NNC(=O)Cc2cccs2)cc1 | . | -101 | -33 | -5 | -0.51
COc1ccc(/C=C/C(=O)NC(=S)NNC(=O)c2ccco2)cc1OC | i | -43 | . | . | .
O=C(COc1ccc([N+](=O)[O-])cc1)NNC(=O)c1cccs1 | i | -6 | 4 | 2 | 0.65
CCOc1ccc(Nc2ccc(N3C(=O)CCC3=O)cc2[N+](=O)[O-])cc1 | i | 8 | -1 | 0 | 0.21
CN(c1ccccc1)c1ccc(/C=C(\CCC(=O)O)c2nc3ccccc3s2)cc1[N+](=O)[O-] | i | 39 | 37* | 4 | -0.14
CC(C)C(=O)Nc1nnc(SCC(=O)N2c3ccccc3CC2C)s1 (configuration not stated) | i | -1 | 39* | -1 | .
SMILES | HSV replic up | m-calpain inh | Arbovirus inh | HMGR II inh | ROMK mod
Cc1cccc(-n2nc(C)c3c(C(=O)O)cc(-c4cccs4)nc32)c1 | i | -132 | 42* | 0 | 0.3
CCOc1ccc(Nc2nnc(SCc3nc4ccccc4c(=O)[nH]3)s2)cc1 | i | 52* | . | . | .
COc1ccccc1C1CCCN1Cc1nc(-c2ccc(C)s2)oc1C (configuration not stated) | i | -102 | 14 | 12* | -0.3
CCOC(=O)c1ccc(N2C(=O)C3C(/C=C/c4ccccc4)OC4(C(=O)c5ccccc5C4=O)C3C2=O)cc1 (configuration not stated) | i | -81 | 73* | -3 | 0.82
COc1ccc(CCN=C(N)Nc2nc(C)cc(C)n2)cc1 | i | -17 | -2 | -1 | -0.43
CN(C(=O)CC1C(=O)NCCN1Cc1ccc(F)c(F)c1)C1CCOCC1 (configuration not stated) | i | -28 | 2 | 1 | -0.13
CC(C)c1ccc(C(=O)NC(=S)NCc2cccnc2)cc1 | i | 53* | 17 | -5 | .
CCOC(=O)Cn1c(=O)cc(C)c2cccc(C)c21 | i | 73* | 1 | -1 | -0.94
COC(=O)C(C)n1cnc2c(nnn2-c2ccc(OC)cc2)c1=O (configuration not stated) | i | -3 | -2 | 14* | -0.25
CSc1nc2ncc3c(n2n1)CC(C)(C)CC3=O | i | -26 | 2 | 9.9* | 1.6
O=c1[nH]n2c(=O)c3c([nH]c2c1N=Nc1cccc(C(F)(F)F)c1)CCCC3 | i | 33 | 37* | 1 | 0.74
CC(=O)Nc1ccc(NC(=O)C(C)Oc2ccc(Cl)cc2Cl)cc1 (configuration not stated) | i | -35 | -1 | 8 | .
CCCC(=O)Nc1ccc(C=C(C(C)=O)C(C)=O)cc1 | i | -19 | . | . | -0.29
COc1ccc(NC(=O)COC(=O)Cc2c(F)cccc2Cl)cc1OC | i | 10 | 0 | -2 | 0.019
CCNC(=S)Nn1cnc2ccccc21 | i | -17 | . | . | .
CCOC(=O)N1CCN(c2ccc(C(=O)c3cccc(F)c3)cc2)CC1 | i | 58* | -4 | -4 | -0.95
COc1ccc(C(=O)/C=C/c2ccc(OC)c(Cn3nnc4ccccc43)c2)cc1 | i | 9 | 37* | -2 | .
Cc1cc(/C=c2\sc3nc4ccccc4n3c2=O)c(C)n1-c1ccc(C(=O)O)cc1 | i | -31 | 37* | -3 | 2.5
CCC(CC)NC(=O)Nc1ccccc1C(F)(F)F | i | 6 | . | . | .
CCN(C(=O)COC(=O)c1cncc(Br)c1)C1CCS(=O)(=O)C1 (configuration not stated) | i | -36 | 6 | -3 | 0.17
CC(C)(C)C(=O)NC(=S)NNC(=O)c1sc2ccccc2c1Cl | i | -20 | -37 | 2 | 7.3*
O=C(c1ccco1)N1CCN(c2nc(-c3ccc(F)cc3)cs2)CC1 | i | -7 | 31* | -4 | .
FC(F)Oc1ccc(NC(=S)N2CCc3ccccc32)cc1 | i | -2 | 11 | -4 | .
COc1ccc(CCNC(=O)CSc2nn(-c3ccccc3)c(=S)s2)cc1 | i | -2 | . | . | .
N#C/C(=C(/O)c1ccc(Cl)c([N+](=O)[O-])c1)c1nc2ccccc2[nH]1 | i | -28 | . | . | .
SMILES | HSV replic up | m-calpain inh | Arbovirus inh | HMGR II inh | ROMK mod
C=CCn1c(COc2cccc(C)c2)nnc1SCn1nnc2ccccc2c1=O | i | 5 | 2 | 0 | -1.5
C=CCNC(=S)N/N=C/c1ccc(C(C)(C)C)cc1 | i | 64* | 1 | -3 | -0.75
COc1ccc(CCc2nnc(CCC(=O)NCc3ccc4ncccc4c3)o2)cc1 | i | -20 | 4 | -1 | -0.2
Cc1ccc(-n2c(C(C)C)nc3oc4ccccc4c(=O)c3c2=O)cc1 | i | -17 | . | . | .
CCN1C(=O)/C(=C/C=C2/SCCN2C)SC1=S | ? | 4 | -1 | 1 | -1.3
CNCCCC1c2ccccc2C=Cc2ccccc21 | i | -6 | -43 | -2 | .
Cc1nn2c(C(F)(F)F)cc(-c3ccc(Cl)cc3)nc2c1C(=O)N1CCOCC1 | i | -26 | 1 | 17* | 0.91
